Where “and” joins values, the source holds several entries; their conditions need not be identical. Identical values can stand only once. Records with an inconclusive call do not appear. A call without a number means that no potency is given here. Calls of active or inactive are those of the source. The call rests on the fitted dose curve; in most records, active means well fitted curve in the direction sought with a large enough effect; inconclusive means small, poorly fitted or top-dose-only effect, or another doubt; inactive means no such curve, though single readings can be large; an effect the other way counts as inactive or inconclusive.
Experiments:
[1] = qHTS assay to identify small molecule inhibitors of chordoma cells - UCH-1 (AID 1259355); further: nearly all actives have a fitted effect of over 55% in size
Outline: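 Luminescent ATP read-out (CellTiter-Glo, 30min at room temperature) measured viability of UCH-1 cells exposed for 48hr to test drugs at 15 concentrations, co-dosed with a five-agent combination of auranofin, camptothecin, doxorubicin, rubitecan and topotecan.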

[2] = qHTS assay to identify small molecule inhibitors of chordoma cells - UCH-2 (AID 1259356); further: series mostly up to about 46 µM
[3] = P-glycoprotein substrates identified in KB-8-5-11 adenocarcinoma cell line, qHTS therapeutic library screen (AID 1346987); further: nearly all actives have a fitted effect of over 65% in size; further: potency means the concentration at half of the fitted maximal effect
Outline: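 P-gp-mediated resistance screen: KB-8-5-11 cells treated 72 h with compounds in dose-response. CellTiter-Glo viability.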

[4] = NS1 protein of Zika virus - qHTS assay to identify small molecule inhibitors in human HEK 293 cells (AID 1347053); further: series mostly up to about 46 µM; nearly all actives have a fitted effect of over 55% in size
Outline: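 Following 20 h seeding, HEK 293 cells took compound, then 1 h later ZIKV MR766 (MOI = 0.5). Incubation ran 24 h at 37 C before TR-FRET detection of NS1; a drop in signal indicates inhibition.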

[5] = qHTS of pediatric cancer cell lines to identify multiple opportunities for drug repurposing: Primary screen for TC32 cells (AID 1347089); further: nearly all actives have a fitted effect of over 60% in size; further: potency means the concentration at half of the fitted maximal effect
Outline: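 TC32 cells, 500-1,000/well in growth medium, compound-treated 48 h at 37 °C; viability from CellTiter-Glo luminescence. Primary screen: MIPE 11-point (0.78 nM–46 µM final), NPC 8-point (0.59 nM–46 µM final); confirmatory at 11-point dilutions.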

[6] = qHTS of pediatric cancer cell lines to identify multiple opportunities for drug repurposing: Primary screen for DAOY cells (AID 1347090); further: nearly all actives have a fitted effect of over 55% in size; further: potency means the concentration at half of the fitted maximal effect
Outline: (§1)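 Eight- or eleven-point concentration series, 48 h treatment at 37 degrees C in growth media; readout CellTiter-Glo luminescence. Potency and efficacy were taken from the concentration-response curves.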

[7] = qHTS of pediatric cancer cell lines to identify multiple opportunities for drug repurposing: Primary screen for A673 cells (AID 1347092); further: nearly all actives have a fitted effect of over 45% in size; further: potency means the concentration at half of the fitted maximal effect
Outline: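 A673 cells (500-1,000 cells/well) were treated 48 hours at 37 degrees C with compounds at 11-point (0.78 nM to 46 µM) or 8-point (0.59 nM to 46 µM) dilutions. Viability read by CellTiter-Glo luminescence; concentration-response curves fitted.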

[8] = qHTS of pediatric cancer cell lines to identify multiple opportunities for drug repurposing: Primary screen for BT-37 cells (AID 1347094); further: potency means the concentration at half of the fitted maximal effect
Outline: (§2)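 Cells plated at 500-1,000/well in growth medium, compounds added after 5 h. MIPE tested at 11 points (from 0.78 nM), NPC at 8 points (from 0.59 nM). CellTiter-Glo luminescence after 48 h; concentration-response curves from primary screen.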

[9] = qHTS of pediatric cancer cell lines to identify multiple opportunities for drug repurposing: Primary screen for NB-EBc1 cells (AID 1347095); further: potency means the concentration at half of the fitted maximal effect
Outline: as §2

[10] = qHTS of pediatric cancer cell lines to identify multiple opportunities for drug repurposing: Primary screen for U-2 OS cells (AID 1347096); further: nearly all actives have a fitted effect of over 50% in size
Outline: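 Cells (500-1,000/well) in growth media were settled 5 h at 37 degrees C, then given compounds for 48 h. Viability was read as CellTiter-Glo luminescence. Primary runs used MIPE at 11 points (0.78 nM-46 µM) and NPC at 8 points (0.59 nM-46 µM); follow-ups used 11 points.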

[11] = qHTS of pediatric cancer cell lines to identify multiple opportunities for drug repurposing: Primary screen for SJ-GBM2 cells (AID 1347091); further: potency means the concentration at half of the fitted maximal effect
Outline: as §1

[12] = qHTS of pediatric cancer cell lines to identify multiple opportunities for drug repurposing: Primary screen for SK-N-MC cells (AID 1347093); further: potency means the concentration at half of the fitted maximal effect
Outline: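 Metabolically active cells were quantified by ATP-dependent luminescence (CellTiter-Glo, 15 min at room temperature) following 48 h treatment. Cells had been plated at 500-1,000 per well and settled for 5 h beforehand.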

Structure (SMILES)	Potency [1]	Potency [2]	Potency [3]	Potency [4]	Potency [5]	Potency [6]	Potency [7]	Potency [8]	Potency [9]	Potency [10]	Potency [11]	Potency [12]
C[C@@H](O)[C@H]1C(=O)N2C(C(=O)O)=C(S[C@@H]3CN[C@H](CNS(N)(=O)=O)C3)[C@H](C)[C@H]12	inactive	inactive	inactive	inactive	inactive	inactive	inactive	inactive	inactive	inactive		
CCc1nn(CCCN2CCN(c3cccc(Cl)c3)CC2)c(=O)n1CCOc1ccccc1	inactive	inactive	10.3 µM (active)	inactive	inactive				inactive			
N/C(=N\N=C\c1ccc(Cl)cc1)N/N=C/c1ccc(Cl)cc1	inactive	inactive	inactive	inactive	inactive					inactive		
Cn1c(=O)c2[nH]c(Br)nc2n(C)c1=O	inactive	inactive	inactive		inactive	inactive	inactive	inactive	inactive	inactive	inactive	
O=C(CCCN1CC=C(n2c(=O)[nH]c3ccccc32)CC1)c1ccc(F)cc1	inactive	inactive	inactive	inactive		inactive			inactive		inactive	
CCC1Nc2cc(Cl)c(S(N)(=O)=O)cc2S(=O)(=O)N1 (centres undefined)	inactive	inactive	inactive		inactive	inactive	inactive	inactive	inactive	inactive	inactive	inactive
COc1ccc(S(=O)(=O)N2c3ccc(Cl)cc3[C@@](O)(c3ccccc3Cl)[C@H]2C(=O)N2CCC[C@@H]2C(N)=O)cc1OC	inactive	inactive	inactive		inactive	inactive	inactive	inactive	inactive		inactive	
CC[C@]12CCCN3CCc4c(n(c5ccccc45)C(=O)C1)[C@@H]32	inactive	inactive	5.56 µM (active) and 5.8 µM (active)	inactive			10.6 µM (active)		1.88 µM (active)	inactive	5.96 µM (active)	5.96 µM (active)
COc1cc(C)nc(-n2nc(C)cc2OC)n1	inactive	inactive	inactive	inactive	inactive	inactive		inactive	inactive			inactive
O=C1C(O)=C(O)C(=O)C(O)=C1O	inactive	inactive	inactive		inactive	inactive	inactive	inactive	inactive	inactive	inactive	inactive
CCCCCCCCCCC[C@@H](C[C@@H]1OC(=O)[C@H]1CCCCCC)OC(=O)[C@H](CC(C)C)NC=O	inactive	inactive	inactive	inactive	inactive	inactive		inactive				
O=C(O)CCc1nc2ccccc2[nH]1	inactive	inactive	inactive		inactive	inactive	inactive	inactive	inactive	inactive	inactive	inactive
CCc1oc2ccccc2c1C(=O)c1cc(Br)c(O)c(Br)c1	inactive	inactive	inactive	inactive	inactive			inactive		inactive		
CCOc1ccccc1C(N)=O	inactive	inactive	inactive		inactive	inactive	inactive	inactive	inactive	inactive	inactive	inactive
Cc1nc(-c2ccc(Cl)cc2)oc1COC(C)(C)C(=O)O	inactive	inactive	inactive		inactive	inactive	inactive	inactive	inactive	inactive	inactive	inactive
CCc1cc(Cl)c(OC)c(C(=O)NC[C@@H]2CCCN2CC)c1O	inactive	inactive	inactive		inactive	inactive	inactive	inactive		inactive	inactive	inactive
O=S(c1cc(Cl)cc(Cl)c1O)c1cc(Cl)cc(Cl)c1O	inactive	inactive	inactive	inactive	inactive	inactive	inactive	inactive		inactive		
COc1cc(C(=O)NCc2ccc(OCCN(C)C)cc2)cc(OC)c1OC	inactive	inactive	inactive	inactive	inactive	inactive	inactive	inactive		inactive		inactive
CC(=O)OCC(=O)[C@H]1CC[C@H]2[C@@H]3CCC4=CC(=O)CC[C@]4(C)[C@H]3CC[C@]12C	inactive	inactive	7.31 µM (active)		inactive	inactive	inactive	inactive	inactive	inactive	inactive	inactive
C/C=C/c1ccc(O)c(OC)c1	inactive	inactive	inactive		inactive	inactive	inactive	inactive		inactive	inactive	inactive
COc1cc(NS(=O)(=O)c2ccc(N)cc2)ncn1	inactive	inactive	inactive		inactive	inactive	inactive	inactive	inactive	inactive	inactive	inactive
O=C(NCCc1c[nH]c2ccccc12)c1cccnc1	inactive	inactive	inactive		inactive	inactive	inactive	inactive	inactive	inactive	inactive	inactive
c1ccc(CC2=NCCN2)cc1	inactive	inactive	inactive	inactive	inactive	inactive	inactive	inactive	inactive	inactive		

Structure (SMILES)	Potency [1]	Potency [2]	Potency [3]	Potency [4]	Potency [5]	Potency [6]	Potency [7]	Potency [8]	Potency [9]	Potency [10]	Potency [11]	Potency [12]
OC1C(O)C(O)C(O)C(O)C1O (centres undefined)	inactive	inactive	inactive		inactive	inactive	inactive	inactive	inactive	inactive	inactive	inactive
O=C(c1ccc(F)cc1)C1CCN(CCn2c(=S)[nH]c3ccccc3c2=O)CC1	inactive	inactive	inactive	inactive	inactive	inactive	16.8 µM (active)		inactive	inactive		inactive
C[N+]1(C)CCC(=C(c2ccccc2)c2ccccc2)CC1	inactive	inactive	inactive		inactive	inactive	inactive	inactive	inactive		inactive	inactive
C=C1c2cccc(O)c2C(O)=C2C(=O)[C@]3(O)C(O)=C(C(N)=O)C(=O)[C@@H](N(C)C)[C@@H]3[C@@H](O)[C@H]12	inactive	inactive	inactive	inactive	inactive	inactive		inactive	inactive	inactive		inactive
NCc1ccccc1Sc1ccccc1CO	inactive	inactive	inactive		inactive	inactive	inactive	inactive	inactive	inactive	inactive	inactive
CCOC(=O)[C@@](C)(N)Cc1ccc(O)c(O)c1	inactive	inactive	inactive	inactive	21 µM (active)			inactive		inactive	inactive	
CC(=O)Oc1ccc(C)cc1	inactive	inactive	inactive		inactive	inactive	inactive	inactive		inactive	inactive	inactive
CCC(CC)(CC(=O)Nc1cccc(/C=C/c2nc(C3CCC3)cs2)c1)C(=O)O	inactive	inactive	inactive		inactive	inactive	inactive	inactive	inactive	inactive	inactive	
CC(C)(C)NCC(O)COc1cccc2c1C[C@H](O)[C@H](O)C2 (some centres undefined)	inactive	inactive	inactive		inactive	inactive	inactive	inactive	inactive	inactive	inactive	inactive
COc1ccc(C(=O)c2ccccc2O)c(O)c1	inactive	inactive		inactive	inactive	inactive	inactive	inactive	inactive	inactive	inactive	inactive
Cc1ccc(O)c([C@H](CCN(C(C)C)C(C)C)c2ccccc2)c1	inactive	inactive		inactive	inactive	inactive	inactive	inactive		inactive	inactive	
CCOC(=O)C(C#N)=C(c1ccccc1)c1ccccc1	inactive	inactive		inactive	inactive	inactive	inactive	inactive	inactive	inactive	inactive	inactive
CN1CCN(C2=Nc3ccccc3Sc3ccc(Cl)cc32)CC1	inactive	inactive		inactive	inactive	inactive	inactive	inactive	inactive	inactive	inactive	inactive
O=C(NC1CCN(CCc2c[nH]c3ccccc23)CC1)c1ccccc1	inactive	inactive		inactive	inactive	inactive	inactive	inactive	inactive	inactive	inactive	inactive
CCCCCCCCCCCCOCCOCCOCCOCCOCCOCCOCCOCCOCCO	inactive	inactive	3.26 µM (active)			16.8 µM (active)	21.1 µM (active)	19.5 µM (active)	21.1 µM (active)	inactive		
CN1CCN(C2=Nc3cc(F)ccc3Cc3ccccc32)CC1	inactive	inactive		inactive	inactive	inactive	inactive		inactive		inactive	
CCCCOC(=O)CC(CC(=O)OCCCC)(OC(C)=O)C(=O)OCCCC	inactive	inactive		inactive	inactive	inactive	inactive	inactive	inactive	inactive	inactive	inactive
Clc1cccc(C(c2ccc3nc[nH]c3c2)n2ccnc2)c1 (centres undefined)	inactive	inactive		inactive	inactive	inactive	inactive	inactive	inactive	inactive	inactive	inactive
CCCCCCCCCCCCCC(=O)OC(C)C	inactive	inactive		inactive	inactive	inactive	inactive	inactive	inactive	inactive	inactive	inactive
CCCCCN=C(N)N/N=C/c1c[nH]c2ccc(OC)cc12	inactive	inactive	inactive					24.6 µM (active)				
O=[N+]([O-])c1ccc(/C=N\O)o1	inactive	inactive		inactive	inactive	inactive		inactive	inactive	inactive	inactive	4.22 µM (active)
CO[C@]12C[C@@H](COC(=O)c3cncc(Br)c3)CN(C)[C@@H]1Cc1cn(C)c3cccc2c13	inactive	inactive		inactive	inactive	inactive	inactive	inactive		inactive	inactive	inactive
NC(=O)c1ccccc1O	inactive	inactive	inactive		inactive	inactive	inactive	inactive	inactive	inactive		inactive

From PubChem BioAssay (NCATS)
